The nature of assay [1]: qHTS profiling for inhibitors of Plasmodium falciparum (3D7) proliferation (AID 743322).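 Further: infected erythrocytes exposed to compound for 72 h before lysis; 100% = DMSO vehicle wells and 0% = 0.29 µM artemisinin.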 Particulars: P. falciparum 3D7 proliferation; at 28.7 µM (top of the series). In a few lines:
(§1)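 Parasite DNA was quantified by SYBR Green I fluorescence (ex 485, em 535 nm) after overnight lysis in saponin/Triton buffer at room temperature. Cultures at 0.3% parasitemia and 2.5% hematocrit were first exposed to compound for 72 h at 37 C; signals were normalised to artemisinin (0.29 uM) and vehicle wells.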
(Quantitative high-throughput screening tests each substance at several concentrations.)

The nature of assay [2]: qHTS profiling for inhibitors of Plasmodium falciparum (DD2) proliferation (AID 743323). Particulars: lower = more inhibition; at 28.7 µM (top of the series). The essentials:
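SYBR Green fluorescence (ex 485, em 535 nm) of lysed cultures gives parasite DNA content; wells normalized to artemisinin (0.29 uM) and DMSO controls. Infected red cells: 0.3% parasitemia, 2.5% hematocrit, 72 h, 37 C.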

Assay [3] is described as follows: qHTS profiling of the MIPE4 collection as inhibitors of Plasmodium falciparum (DD2) proliferation (AID 743345). The note with it: P. falciparum Dd2 in erythrocytes, SYBR Green DNA, 72 h; at 28.5 µM (top of the series) unless noted. The essentials: as §1
A short description of assay [4]: qHTS profiling of the MIPE4 collection as inhibitors of Plasmodium falciparum (DD2) proliferation (Rep 2) (AID 743346). The note with it: P. falciparum Dd2 in erythrocytes, SYBR Green DNA, 72 h; at 28.5 µM (top of the series) unless noted. In a few lines:
as §1

Assay [5] can be described thus: qHTS profiling of the MIPE4 collection as inhibitors of Plasmodium falciparum (HB3) proliferation (AID 743347).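 Further: plate controls were DMSO vehicle wells for no effect and artemisinin wells for full effect.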 The note with it: P. falciparum HB3 in erythrocytes, SYBR Green DNA, 72 h; at 28.5 µM (top of the series) unless noted. In a few lines:
as §1

Assay [6] is described as follows: High-throughput drug toxicity screening in the BPDCN cell line Gen2.2 (AID 1224824).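 Further: cells exposed to compounds for 48 h before reading.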 The note with it: Gen2.2 BPDCN cells; at 45.8 µM (top of the series) unless noted. The essentials:
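Gen2.2 cells, 500 per well in phenol red-free RPMI with 10% FBS, exposed to compounds 48 h at 37 C, 5% CO2; viability by CellTiter-Glo luminescence. Percent activity scaled to DMSO (100%) and 9.2 uM bortezomib final (0%).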

The nature of assay [7]: High-throughput drug toxicity screening in the BPDCN cell line Cal-1 (AID 1224825). Particulars: Cal-1 BPDCN cell viability, qHTS; at 45.8 µM (top of the series) unless noted. The essentials:
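Viability of the BPDCN line Cal-1 is measured as ATP-based luminescence (CellTiter-Glo) following 48 h incubation with compounds. Percent activity uses DMSO-treated wells as 100% and 9.2 uM bortezomib as 0%.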

Assay [8] is described as follows: qHTS profiling of the MIPE4 collection as inhibitors of Plasmodium falciparum (3D7) proliferation (AID 743344).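 Further: scaled between DMSO vehicle wells and 0.29 µM artemisinin as full inhibition.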 The note with it: P. falciparum 3D7 in erythrocytes, SYBR Green DNA fluorescence, 72 h; at 28.5 µM (top of the series) unless noted. In a few lines: as §1

Nine molecules from PubChem BioAssay (NCATS) can be followed below.

On to `Cc1cnc(Nc2ccc(F)cc2Cl)nc1-c1c[nH]c(C(=O)N[C@H](CO)c2cccc(Cl)c2)c1`, for which the remaining parasite growth % (stronger effect = lower value) in assay [1] worked out at 7.37%. In assay [2], the activity, percent of control turned out to be 17.2%. In assay [3], this molecule gave a parasite growth remaining, % of DMSO control (lower = more inhibition) of 8.92%. The parasite growth, % of control (lower = inhibition) in assay [4] turned out to be 12.8%. In addition, the growth, % of control in assay [5] is 11.5%. Moreover, the cell viability, % of control (lower = more cytotoxic) in assay [6] worked out at 4.9%. In assay [7], this molecule had a viability (% of control) of 1.37%.
In the case of `CN1CCN(c2cc(C(=O)Nc3ccc4c(c3)-c3c(c(C(N)=O)nn3-c3ccc(F)cc3)CC4)c(Cl)cn2)CC1`, in assay [1], the remaining parasite growth % (stronger effect = lower value) is -2.46%. Also, in assay [2], the activity, percent of control is 0.473%. The parasite growth, % of DMSO control in assay [8] stood at 4.93%. This molecule displayed a parasite growth, % of control (lower = inhibition) in assay [4] of 16.2%. This molecule also gave a cell viability, % of control (lower = more cytotoxic) in assay [6] of 5.17%. The viability (% of control) in assay [7] is 3.02%.
As for `Cn1cc(-c2[nH]c3cc(NC(=O)[C@H](N)C4CCCCC4)cc4c3c2C=NNC4=O)cn1`, in assay [1], the remaining parasite growth % (stronger effect = lower value) was -2.18%. For the same molecule, in assay [2], the activity, percent of control was -0.309%. Also, in assay [8], the parasite growth, % of DMSO control amounted to 3.34%. Also, in assay [3], the parasite growth remaining, % of DMSO control (lower = more inhibition) is 5.92%. This molecule also gave a parasite growth, % of control (lower = inhibition) in assay [4] of 4.04%. In assay [5], this molecule displayed a growth, % of control of 2.91%. Further, the cell viability, % of control (lower = more cytotoxic) in assay [6] came out at 28.9%. In addition, the viability (% of control) in assay [7] was found to be 4.56%.
Regarding `Nc1ccccc1NC(=O)c1ccc(CNc2nccc(-c3cccnc3)n2)cc1`, in assay [1], the remaining parasite growth % (stronger effect = lower value) is -1.31%. The activity, percent of control in assay [2] was determined as 0.67%. In assay [8], this molecule displayed a parasite growth, % of DMSO control of 5.35%. Also, the parasite growth remaining, % of DMSO control (lower = more inhibition) in assay [3] was determined as 7.08%. For the same molecule, the parasite growth, % of control (lower = inhibition) in assay [4] is 7.5%. In assay [5], the growth, % of control was 2.52%. The cell viability, % of control (lower = more cytotoxic) in assay [6] stood at 12.7%. Besides, in assay [7], the viability (% of control) is 5.36%.
As to `COc1ccc(OC)c(-c2nnc3ccc(-c4ccc(OC)c(O[C@@H]5CCOC5)c4)nn23)c1`, in assay [1], the remaining parasite growth % (stronger effect = lower value) was -0.0314%. The activity, percent of control in assay [2] is 0.138%. This molecule yielded a parasite growth, % of DMSO control in assay [8] of 5.33%. Also, in assay [3], the parasite growth remaining, % of DMSO control (lower = more inhibition) was 6.53%. Further, the parasite growth, % of control (lower = inhibition) in assay [4] stood at 16%. Besides, in assay [5], the growth, % of control is 8.79%. This molecule came in with a cell viability, % of control (lower = more cytotoxic) in assay [6] of 6.73%. Further, in assay [7], the viability (% of control) is 3.56%.
As for `COc1cc2nccc(Oc3ccc(NC(=O)C4(C(=O)Nc5ccc(F)cc5)CC4)cc3)c2cc1OC`, the remaining parasite growth % (stronger effect = lower value) in assay [1] is 3.02%. The activity, percent of control in assay [2] was 14.8%. In assay [3], the parasite growth remaining, % of DMSO control (lower = more inhibition) worked out at 10.7%. This molecule showed a parasite growth, % of control (lower = inhibition) in assay [4] of 7.46%. This molecule also returned a growth, % of control in assay [5] of 2.54%. The molecule also had a cell viability, % of control (lower = more cytotoxic) in assay [6] of 5.49%. Moreover, the viability (% of control) in assay [7] is 5.29%.
In the case of `CC(C)CC(=O)Nc1n[nH]c2c1CN(C(=O)C1CCN(C)CC1)C2(C)C`, in assay [1], the remaining parasite growth % (stronger effect = lower value) came out at 9.49%. Besides, the activity, percent of control in assay [2] amounted to 13.7%. Besides, the parasite growth, % of DMSO control in assay [8] turned out to be 5.43%. In addition, the parasite growth remaining, % of DMSO control (lower = more inhibition) in assay [3] is 19.3%. In assay [5], this molecule gave a growth, % of control of 5.85%. Besides, the cell viability, % of control (lower = more cytotoxic) in assay [6] was 3.03%. Besides, the viability (% of control) in assay [7] worked out at 2.15%.
For `CN(c1ncccc1CNc1nc(Nc2ccc3c(c2)CC(=O)N3)ncc1C(F)(F)F)S(C)(=O)=O`, the remaining parasite growth % (stronger effect = lower value) in assay [1] stood at 12.7%. For the same molecule, in assay [2], the activity, percent of control was determined as 9.35%. In addition, in assay [8], the parasite growth, % of DMSO control came out at 12.5%. The molecule further came in with a parasite growth remaining, % of DMSO control (lower = more inhibition) in assay [3] of 14.1%. The molecule further returned a parasite growth, % of control (lower = inhibition) in assay [4] of 30.9%. Further, the growth, % of control in assay [5] stood at 10.4%. Further, in assay [6], the cell viability, % of control (lower = more cytotoxic) stood at 12.1%. The molecule also came in with a viability (% of control) in assay [7] of 4.76%.
Turning to `COc1ccc2c(c1)CC[C@@H](CN(C)CC(=O)O)[C@H]2c1ccccc1`, the remaining parasite growth % (stronger effect = lower value) in assay [1] came out at 101%. Further, the activity, percent of control in assay [2] was 98.6%. Also, the parasite growth, % of DMSO control in assay [8] came out at 31.6%. For the same molecule, the parasite growth remaining, % of DMSO control (lower = more inhibition) in assay [3] turned out to be 35.4%. The molecule also showed a parasite growth, % of control (lower = inhibition) in assay [4] of 28.4%. The molecule further registered a growth, % of control in assay [5] of 24.2%. The cell viability, % of control (lower = more cytotoxic) in assay [6] stood at 39.9%. For the same molecule, in assay [7], the viability (% of control) worked out at 21.4%.
